The list is not random: actives were taken first. Their share in the collection is about 11%.
12-hLO inh: blocks human 12-lipoxygenase activity. P18054. 0.12% of 150,000 active. purified 12-hLO, xylenol orange hydroperoxide absorbance. Potency, µM (titrated, usually from 57.1 µM), for the others: top-dose activity change, negative = inhibition, usual class: inhibitors; also: potency is read from the fitted curve at half-maximal effect; nearly all actives have a fitted effect of over 55% in size
Target sequence (P18054 whole entry, looked up): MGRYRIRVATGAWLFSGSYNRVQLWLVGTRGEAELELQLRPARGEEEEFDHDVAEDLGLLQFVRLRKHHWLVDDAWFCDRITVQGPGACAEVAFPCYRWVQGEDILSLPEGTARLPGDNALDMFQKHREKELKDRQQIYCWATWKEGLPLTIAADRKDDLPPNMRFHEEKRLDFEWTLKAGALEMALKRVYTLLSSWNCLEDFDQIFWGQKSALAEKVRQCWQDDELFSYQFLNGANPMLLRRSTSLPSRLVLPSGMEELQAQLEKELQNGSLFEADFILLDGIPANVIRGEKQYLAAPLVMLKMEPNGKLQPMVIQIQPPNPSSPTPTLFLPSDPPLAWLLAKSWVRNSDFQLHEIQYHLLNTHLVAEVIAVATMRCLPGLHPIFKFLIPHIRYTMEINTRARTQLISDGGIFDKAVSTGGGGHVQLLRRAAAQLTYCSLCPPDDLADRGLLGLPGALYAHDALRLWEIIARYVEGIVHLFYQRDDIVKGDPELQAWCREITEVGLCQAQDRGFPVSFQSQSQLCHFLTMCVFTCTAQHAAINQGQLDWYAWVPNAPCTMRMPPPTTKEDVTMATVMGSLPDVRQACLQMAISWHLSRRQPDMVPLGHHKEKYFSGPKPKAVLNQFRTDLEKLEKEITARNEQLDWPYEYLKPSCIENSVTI
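Xylenol orange chromogenic assay: hydroperoxide from 12hLO oxidises Fe(II), giving red-shifted Fe(III)-XO absorbance. Conditions: 150 nM enzyme, 40 uM arachidonic acid, 25 mM Hepes pH 7.0, 0.01% Triton X-100, 30 min, room temperature.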
IMPase Li cell: IMPase inhibition in cells with lithium potentiation; CHO-M1 cells, IP1 TR-FRET (IP-One), carbachol + lithium; Potency, µM (titrated, usually from 59.4 µM), inactives show at the highest dose activity, negative = IMPase inhibition, most hits filed as inhibitors; 0.35% of 210,000 active; AID 1457;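 also: IP1 builds up when IMPase is blocked and the TR-FRET signal falls; potency is read from the fitted curve at half-maximal effect; plate controls were basal vehicle for no effect and high inhibitor control for full effect; nearly all actives have a fitted effect of over 50% in size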
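Lithium-sensitised IP1 accumulation assay; M1-expressing CHO cells treated 30 min at 37C with compound. Competitive antibody detection by time-resolved FRET followed a 10 min room-temperature lysis step.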
ALDH1A1 inh: inhibitors of human aldehyde dehydrogenase 1A1; Purified ALDH1A1, NADH fluorescence, propionaldehyde substrate; Potency, µM (titrated, usually from 75.3 µM), without a hit: at the top dose activity, negative = inhibition, usual class: inhibitors; 7.3% of 220,000 active; AID 1030; active = well fitted inhibition curve with a large enough effect, not every such curve was filed as active; inconclusive = small, poorly fitted or top-dose-only effect, or another doubt; inactive = no such curve, though single readings can be large or run the other way;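 also: potency is read from the fitted curve at half-maximal effect; plate controls were no enzyme wells and a reference inhibitor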
IMPase inh: IMPase inhibition in cells; P97697; CHO-M1 cells, IP1 accumulation, HTRF TR-FRET ratio; inhibition (IP1 accumulation), % at 46.1 µM; 120,000 tested, under 10 active; AID 901; active = well fitted curve in the direction sought with a large enough effect in the signal ratio, not every such curve was filed as active; inconclusive = small, poorly fitted or top-dose-only effect, or a change in a side signal; inactive = no such curve, though single readings can be large or run the other way; the % refers to the signal ratio;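 also: cells stimulated with carbachol in lithium chloride buffer; plate controls were DMSO basal wells for no effect and reference inhibitor wells for full effect; higher means more IMPase inhibition seen as more IP1 and lower FRET ratio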
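Seeded CHO-M1 cells were dosed with compound at up to 46 uM, stimulated with carbachol for 30 min, then lysed in IP-One detection reagents. Higher IP1 lowers the TR-FRET signal.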
HPGD block: inhibitors of human 15-hydroxyprostaglandin dehydrogenase (HPGD). purified HPGD, NADH fluorescence kinetic, PGE2 substrate. Potency, µM, for the others: at the highest dose activity change, negative = inhibition, hits mostly inhibitors. 4.3% of 150,000 active; active = well fitted inhibition curve with a large enough effect, not every such curve was filed as active; inconclusive = small, poorly fitted or top-dose-only effect, or another doubt; inactive = no such curve, though single readings can be large or run the other way; also: potency is read from the fitted curve at half-maximal effect
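NADH formation kinetics: reaction with 30 uM PGE2 and 1 mM NAD+ (final), 20 nM enzyme, Tris-HCl pH 8 with Tween 20, after 15 min compound preincubation at room temperature. Fluorescence change, last versus first of five reads.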
PNC assembly inh: inhibitors of perinucleolar compartment assembly; AID 2417; activity change (PNC), negative = inhibition, % at 10 µM; 3.1% of 140,000 active; PC3M PTB-GFP, PNC prevalence imaging, 16 h; stronger effect = lower value;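 active = readout at or below -70, meaning at least 70% loss of cells showing the perinucleolar compartment, a nuclear body marking cancer cells; inconclusive = readout between -30 and a set limit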;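 also: plate controls were DMSO wells for no effect and camptothecin positive control wells for full effect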
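Compounds are pinned in duplicate onto adhered PC3M cells stably expressing GFP-tagged PTB and incubated 16 h at 37 C. Cells are then fixed, nuclei stained with Hoechst, and PNC-positive cells counted.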
Active calls of the source: *; ? = inconclusive; / = not tested or not shown; [ ] = another dose, or the depositor's remark. Unless noted, calls follow the shape of the dose curve; as a rule, active = well fitted curve in the direction sought with a large enough effect; inconclusive = small, poorly fitted or top-dose-only effect, or another doubt; inactive = no such curve, though single readings can be large; an effect the other way counts as inactive or inconclusive. Unless noted, % is scaled to controls: 0 for no effect and ±100 for the full control effect.

SMILES	12-hLO inh	IMPase Li cell	ALDH1A1 inh	IMPase inh	HPGD block	PNC assembly inh
CCCc1cc(C(=O)Nc2ccc(F)cc2F)no1	0%	9%[38.3 µM]	3%	6	-12%	-25
CCOc1ccc(NC(=O)Cn2nnc(C(=O)OC)c2C(=O)OC)cc1	/	/	/	7	/	/
CC(C)C(c1nnnn1C(C)(C)C)N1CCC(Cc2ccccc2)CC1 (configuration not stated)	-5%	15%	22µM*	/	-17%	30
Cn1nnc(NC(=S)NC(=O)c2cccs2)n1	1%	0%	?	/	?	-25
COc1ccc(NCc2ccc([N+](=O)[O-])s2)cc1	-1%	10%	-15%	/	-7%	26
CCN1CCN(C(=O)N[C@H](C(=O)N[C@@H]2C(=O)N3C(C(=O)O)=C(CSc4nnnn4C)CS[C@@H]23)c2ccc(O)cc2)C(=O)C1=O	-3%[25.6 µM]	3%	10%[20.9 µM]	-2[20.6 µM]	-9%	/
CCSc1nc2[nH]ncc2c(=O)[nH]1	0%	-5%	11%	/	-8%	-87*
CC(C)C(=O)N1CCN(c2ccc(NC(=O)c3ccc([N+](=O)[O-])o3)cc2Cl)CC1	/	-1%	?	/	/	/
COc1ccc(C)cc1NS(=O)(=O)c1ccc2c(c1)[C@H]1C=CC[C@H]1[C@@H](c1cccc(Cl)c1)N2	/	/	/	-2	/	/
COc1cc(C=O)ccc1OCc1ccc(Cl)nc1	/	-1%	5µM*	/	/	/
N#Cc1c(-c2ccccc2Cl)noc1/C=C/Nc1ccc(C(=O)O)cc1	/	3%	?	/	/	/
CCOc1ccc(Br)cc1S(=O)(=O)Nc1ccc(C(=O)Nc2ccccc2OC)cc1	-2%	0%	16µM*	/	-29%	?
O=C(NCCC1=CCCCC1)C1CCN(C(=O)Cc2ccccc2)CC1	/	4%	5µM*	/	/	/
COc1ccccc1OCCNC(=O)c1cccs1	0%	9%[38.3 µM]	14%	0	16µM*	53
CCCN1CC=C2C(C#N)=C(N)C(C#N)(C#N)C(c3cccc(OC)c3OC)C2C1 (configuration not stated)	-1%	4%	?	7	?	-95*
C=CCN1C(=O)/C(=c2\sc3nc(=O)c(Cc4ccccc4)nn3c2=O)c2ccccc21	/	/	3.5µM*	/	/	/
CN(C)Cc1ccccc1-c1cncnc1Nc1ccc(F)cc1	0%	13%	14%	/	-9%	/
CCn1c(SCC(=O)c2ccc(OC)cc2)nnc1C(C)NC(=O)c1ccc(OC)cc1 (configuration not stated)	8%	-8%	12µM*	5	-16%	-18
CCn1c2ccccc2c2cc(N=C3SC(CC(=O)Nc4ccccc4OC)C(=O)N3C)ccc21 (configuration not stated)	-2%	-1%[38.3 µM]	2%	-3	-15%	-15
O=c1c2oc3ccccc3c2[nH]c(=S)n1-c1ccccc1	-5%	8.9µM*	7.9µM*	?	-15%	2
COc1cc(C(=O)Oc2ccc3c(OC)c4ccoc4nc3c2OC)cc(OC)c1OC	/	27%	4%	/	-9%	/
CC1(C)Cc2c(c(=S)nc(-c3ccccc3)n2CCO)CO1	-3%	12%[38.3 µM]	25µM*	11	35µM*	2
CCN(CC)S(=O)(=O)c1ccc(NC(=O)CN(c2ccccc2)S(=O)(=O)N(C)C)cc1	/	/	/	0	/	/
O=C(O)c1cc(=O)c2ccccc2[nH]1	-3%	4%	-5%	-5	-27%	/
N#Cc1cccc(NC(=O)N2CC3(CCN(C(=O)c4cccc(F)c4)CC3)C2)c1	3%	4%	?	/	-24%	/
SMILES	12-hLO inh	IMPase Li cell	ALDH1A1 inh	IMPase inh	HPGD block	PNC assembly inh
COc1ccc(Cl)cc1NC(=O)Cn1nc(C(F)(F)F)c2c1CCCC2	/	/	/	-3	/	/
O=C(CC(=O)NC1CCCCC1)N/N=C/c1cccc2ccccc12	-3%	11%[38.3 µM]	?	7[1.84 µM]	?	-86*
O=c1c(-c2ccc(Cl)cc2)nc2cnc(N3CCNCC3)nc2n1CCc1ccccc1	/	7%	?	/	/	/
CN(C)C(=O)/C(=C/c1cn(-c2ccccc2)nc1-c1cccc([N+](=O)[O-])c1)NC(=O)c1ccccc1	-1%	7%	?	-4	-5%	5
Cc1cc2nn(-c3cccc4ccccc34)nc2cc1N	-7%	-20%	?	-4	?	52
COC(=O)c1ccc(CSc2nnc(-c3ccccc3)n2C)o1	/	8%	-10%	/	/	/
CC1=NOC(=O)/C1=C/c1ccc2c(c1)OCO2	/	2%	?	/	/	/
COC(=O)C1=C(C(=O)OC)[C@@H]2N(C)c3ccccc3[C@@]23C[C@@H](C(=O)OC)N(S(=O)(=O)c2ccc(C)cc2)C3=N1	0%[11.4 µM]	6%	15%[13.5 µM]	/	-2%	/
O=S(=O)(c1ccc(S(=O)(=O)N(Cc2cccs2)CC2CCCO2)cc1)N1CCCCC1 (configuration not stated)	1%	28%[38.3 µM]	7.9µM*	7	-4%	?
O=c1[nH]n(-c2ccc(F)cc2)c2ncccc12	0%	4%[38.3 µM]	7%	3	18µM*	10
C#CC(C)OC(=O)c1nnc2c3ccccc3n(COC)c2n1 (configuration not stated)	/	/	2%[13.5 µM]	/	/	/
O=C(c1cc2sccc2n1Cc1ccccc1)N1CCCc2ccccc21	-10%	30%[38.3 µM]	-11%	16	-11%	?
O=C(CSc1cc(Cl)ccc1Cl)NCC1CCCO1 (configuration not stated)	-2%	0%	5%	3	6.3µM*	10
CC(C)(C)NCc1cc2ccccc2[nH]c1=O	-16%	31%[38.3 µM]	20µM*	-7	?	-11
CC(=O)OCC(=O)Nc1ccc([N+](=O)[O-])cc1Cl	/	17%	8%	/	/	/
COc1ccc(CCNC(=O)C23CN(Cc4ccccc4)CC2C(c2cccc([N+](=O)[O-])c2)=NO3)cc1 (configuration not stated)	-1%	-2%	8.9µM*	13	-25%	-19
C[C@H](CCC(=O)O)[C@H]1CC[C@@H]2[C@H]3[C@@H](CC[C@@]21C)[C@]1(C)CC[C@H](O)C[C@@H]1C[C@@H]3O	1%[25.6 µM]	-8%	-5%[20.9 µM]	-3[20.6 µM]	-2%	/
COc1ccc(-c2csc(N3CCN(C(=O)c4ccco4)CC3)n2)cc1	-4%	24%[38.3 µM]	28µM*	10	-16%	-28
Cc1ccc(-c2nn(C)c(=O)c3ccccc23)cc1CNC(=O)CN1CCOCC1	1%	29%[38.3 µM]	?	-2	20µM*	13
CC1CN(C(=O)N(C)C)CCN1C(=O)N(C)C (configuration not stated)	-2%	0%[38.3 µM]	3%	5	-4%	-127*
Cc1cc(C)cc(OCC(=O)NCC2CCCO2)c1 (configuration not stated)	-1%	2%[38.3 µM]	-4%	-3	16µM*	64
COC(=O)c1cc(C(=O)c2ccc(Cl)cc2)n2c(=O)/c(=C\N(C)C)sc12	/	-5%	0.25µM*	/	/	/
CNC(=O)CSc1nnnn1-c1cc(C)ccc1C	12%	0%	?	-8	-8%	247
CCOC(=O)c1ccc(N=Cc2nc(-c3ccccc3)oc2OC(C)=O)cc1	-1%	17%[38.3 µM]	22µM*	-1	16µM*	35

Assay outcomes (PubChem BioAssay)
